From PubChem BioAssay
In the library only some 2.1% were active in any assay of this set; here they are far more common.
FUS yeast rescue = suppressors of FUS proteinopathy in yeast | AID 1347120 | S. cerevisiae FUS-expressing, growth rescue, OD600, 24 h | 390,000 tested, 0.24% active | Potency, µM (top dose mostly 76.6 µM), usual class: activators;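 further: plate controls were DMSO vehicle for no effect and reference control for full effect; nearly all actives have a fitted effect of over 55% in size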
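Compound concentration series was pinned onto galactose-induced FUS-expressing yeast seeded at OD 0.005. Plates sat 24hr at 30C; absorbance at 600 nm gave growth. DMSO served as background control.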
TDP43 rescue = TDP-43 toxicity inhibition in yeast. Potency, µM (titrated, usually from 46.1 µM), for the others: at the highest dose growth rescue (activation), hits mostly activators. AID 652104. TDP-43 expressing yeast growth rescue, BacTiter-Glo, 24 h. 410,000 tested, 1.8% active; further: % of control where 0% means no effect; nearly all actives have a fitted effect of over 50% in size
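Growth rescue of TDP-43-toxic yeast measured as ATP luminescence (BacTiter-Glo). Cells grown to mid-log in raffinose, induced in galactose at OD600=0.02, exposed to compound 24 hr at 30 deg C.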
TSG101-PTAP inh = blocks PTAP/TSG101 interaction to inhibit HIV-1 budding; Q99816; Fluorescence polarization, FITC-PTAP peptide / Tsg101 binding; Potency, µM (titrated, usually from 115 µM), for the others: top-dose activity change, negative = inhibition, most hits filed as inhibitors; 340,000 tested, under 10 active; active means well fitted inhibition curve with a large enough effect in the main read-out, with a control signal flat, not every such curve was filed as active; inconclusive means small, poorly fitted or top-dose-only effect, or effect the other way, or a change in a side signal; inactive means no such curve, though single readings can be large or run the other way; further: % of control where 0% means no effect
Target sequence (Q99816 whole entry, looked up): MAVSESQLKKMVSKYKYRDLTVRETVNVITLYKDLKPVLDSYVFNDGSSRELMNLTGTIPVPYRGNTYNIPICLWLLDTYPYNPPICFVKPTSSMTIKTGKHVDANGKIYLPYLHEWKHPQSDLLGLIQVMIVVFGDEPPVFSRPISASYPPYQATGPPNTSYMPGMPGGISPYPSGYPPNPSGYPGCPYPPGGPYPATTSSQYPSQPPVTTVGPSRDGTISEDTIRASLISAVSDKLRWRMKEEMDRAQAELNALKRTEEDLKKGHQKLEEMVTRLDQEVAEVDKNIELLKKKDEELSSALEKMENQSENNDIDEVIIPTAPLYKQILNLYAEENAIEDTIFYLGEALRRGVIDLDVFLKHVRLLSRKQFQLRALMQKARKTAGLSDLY
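Fluorescence anisotropy tracks displacement of a FITC-tagged PTAP peptide (50 nM) from the Tsg101 binding domain (10 uM), following a 20 min room-temperature incubation at pH 7.5.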
Abeta yeast res = compounds reversing amyloid beta toxicity in yeast | yeast expressing A-beta42, growth rescue, OD600, 48 h; response scale: 0% DMSO, 100% iron-clioquinol control | 410,000 tested, 0.063% active | Potency, µM (titrated, usually from 46.1 µM), usual class: activators; further: nearly all actives have a fitted effect of over 55% in size
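Yeast A-beta toxicity model in growth medium with pinned compounds, 48 h at 30 C; growth read as absorbance at 600 nm. Normalized to FeCl3/clioquinol equimolar mix (positive) and DMSO (negative).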
aSyn rescue = rescues yeast growth from alpha-synuclein toxicity | Yeast expressing alpha-synuclein, growth rescue, BacTiter-Glo, 24 h | Potency, µM (doses to about 46.1 µM), for inactives: at the highest dose growth rescue (activation), hits mostly activators | 370,000 tested, 0.14% active | AID 652106; further: % of control where 0% means no effect; nearly all actives have a fitted effect of over 65% in size
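Rescue of yeast growth: cells expressing toxic alpha-synuclein, induced in galactose at OD600 0.02, incubated with compound 24 h at 30 C. ATP luminescence quantified growth; inhibitors of toxicity appear as activators.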
An asterisk follows results filed as active; [ ] = dose if it differs, or a comment. Unless noted, the call rests on the fitted dose curve; in most records, active means well fitted curve in the direction sought with a large enough effect; inconclusive means small, poorly fitted or top-dose-only effect, or another doubt; inactive means no such curve, though single readings can be large; an effect the other way counts as inactive or inconclusive. Potency means the concentration at half of the fitted maximal effect.

How did COc1ccc(C(=O)NNC(=S)NC(=O)/C=C/c2cccs2)cc1 do in these assays?
FUS yeast rescue: inactive; TDP43 rescue: inconclusive; TSG101-PTAP inh: 1%; Abeta yeast res: 8.9µM*; aSyn rescue: 7.1µM*

What do the screens show for `CCC1CN(C(=O)N2CCC(C(=O)N3CCN(c4cccc(C)c4C)CC3)CC2)c2ccccc2O1` (configuration not stated)?
FUS yeast rescue: inconclusive; TDP43 rescue: -24%; Abeta yeast res: inactive

What do the screens show for `O=C(CCc1ccccc1)NNC(=O)c1ccc(Cl)cc1`?
FUS yeast rescue: inactive; TDP43 rescue: -1%; TSG101-PTAP inh: 0%; Abeta yeast res: inactive; aSyn rescue: 6%

What do the screens show for `CC(=O)N[C@@H]1C[C@@H]2O[C@H](CO)CC[C@@H]2O[C@@H]1CCc1ccc(-c2ccc(F)cc2)cc1`?
FUS yeast rescue: inactive

What do the screens show for `O=C(O)CSc1c2c(nc3cc(C(=O)Nc4ccc(F)c(Cl)c4)ccc13)CCC2`?
FUS yeast rescue: inactive; TDP43 rescue: -1%; Abeta yeast res: inactive

How did COc1ccc(N2CCN(c3ncnc4c3nc3n4CCCCC3)CC2)cc1 do in these assays?
FUS yeast rescue: inactive; TDP43 rescue: 16%; Abeta yeast res: inactive

How did COc1ccc(O)c(C(=O)c2cnn(-c3ccccc3)c2)c1 do in these assays?
FUS yeast rescue: inactive; TDP43 rescue: 7%; TSG101-PTAP inh: -1%; Abeta yeast res: inactive; aSyn rescue: -8%

How did Cc1ccc(F)cc1C(=O)N1CCCC(c2cc(C(=O)Nc3ccccc3)no2)C1 (configuration not stated) do in these assays?
FUS yeast rescue: inactive; TDP43 rescue: 35µM*; Abeta yeast res: inactive; aSyn rescue: inconclusive

What do the screens show for `C=CCN1C(=O)[C@@H](CC(=O)NCc2cccs2)[C@]2(C(=O)OCC)CCCCC/C=C/12`?
FUS yeast rescue: inactive

Results for Cc1ccccc1C(=O)n1nc(-c2ccco2)nc1NCc1ccc(Cl)cc1 ?
FUS yeast rescue: inactive; TDP43 rescue: 5%; Abeta yeast res: inactive

Results for COc1ccc(-n2cc(C(=O)c3ccccc3O)cn2)cc1 ?
FUS yeast rescue: inactive; TDP43 rescue: 13µM*; TSG101-PTAP inh: -1%; Abeta yeast res: inactive; aSyn rescue: -5%

How did CCOC(=O)c1sc(Nc2ccccc2Cl)nc1C do in these assays?
FUS yeast rescue: inactive; TDP43 rescue: 20µM*; TSG101-PTAP inh: -5%; Abeta yeast res: inactive; aSyn rescue: -3%

Results for COc1cc(C2(C)SCCCS2)cc(OC)c1OC ?
FUS yeast rescue: inactive; TDP43 rescue: -7%; Abeta yeast res: inactive; aSyn rescue: -7%

How did Cc1nn(-c2ccccc2)c(Cl)c1CN(C(=O)CCl)c1cccc2ccccc12 do in these assays?
FUS yeast rescue: inactive; TDP43 rescue: 18µM*; TSG101-PTAP inh: 11%; Abeta yeast res: inactive; aSyn rescue: 9%

What do the screens show for `FC(F)(F)c1cc(-c2ccco2)nc(NCc2ccco2)n1`?
FUS yeast rescue: inactive; TDP43 rescue: inconclusive; TSG101-PTAP inh: -7%; Abeta yeast res: inactive; aSyn rescue: 1%

What do the screens show for `O=C(Nc1ccc(F)cc1F)c1cc(-c2ccc(Cl)cc2)nc2ccccc12`?
FUS yeast rescue: inactive

How did O=C(Nc1ccc2c(c1)OCO2)c1cc(C2CCCN(C(=O)CCc3ccccc3)C2)on1 (configuration not stated) do in these assays?
FUS yeast rescue: inconclusive; TDP43 rescue: 22µM*; Abeta yeast res: inactive; aSyn rescue: -4%

Results for Cc1nc2c(O)c3c(c(O)c2nc1C)C1C=CC3CC1 ?
TDP43 rescue: 13µM*; TSG101-PTAP inh: 2%; Abeta yeast res: inactive; aSyn rescue: 8%

Results for CCN(CC)c1ncnc2c1cnn2-c1cc(Cl)ccc1C ?
FUS yeast rescue: inactive; TDP43 rescue: inconclusive; Abeta yeast res: inactive

How did COc1cccc(CCC(=O)N(C)C2CCCN(Cc3ccccc3F)C2)c1 (configuration not stated) do in these assays?
FUS yeast rescue: inactive; TDP43 rescue: 13%; TSG101-PTAP inh: -4%; Abeta yeast res: inactive; aSyn rescue: -3%

How did CCN1CCCC1CN(Cc1cc2cc(C)cc(C)c2[nH]c1=O)C(=O)Nc1ccccc1OC (configuration not stated) do in these assays?
FUS yeast rescue: 32µM*; TDP43 rescue: -6%; TSG101-PTAP inh: -2%; Abeta yeast res: inactive; aSyn rescue: -1%

Results for Cc1cc(C(=O)OCCN2C(=O)c3ccccc3C2=O)c2ccccc2n1 ?
FUS yeast rescue: 16µM*; TDP43 rescue: inconclusive; TSG101-PTAP inh: -1%; Abeta yeast res: inactive; aSyn rescue: inconclusive

What do the screens show for `CC(CNC(=O)C1CCN(S(=O)(=O)c2ccc3c(ccn3C)c2)CC1)c1ccccc1` (configuration not stated)?
FUS yeast rescue: inactive; TDP43 rescue: 0%; Abeta yeast res: inactive

What do the screens show for `NC(=S)NN=C1CCC(C2CCCCC2)CC1` (configuration not stated)?
FUS yeast rescue: inactive; TDP43 rescue: 18%; TSG101-PTAP inh: -5%; Abeta yeast res: 3.2µM*; aSyn rescue: -8%

How did O=C1c2c(O)ccc(O)c2C(=O)c2c(NCCNCCO)ccc(NCCNCCO)c21 do in these assays?
FUS yeast rescue: 28µM*; TDP43 rescue: 0%; TSG101-PTAP inh: 2%; Abeta yeast res: inactive; aSyn rescue: -20%

Results for CCOC(=O)C1CCN(C(c2ccc(OCC)cc2)c2c(O)cc(C)n(CCOC)c2=O)CC1 (configuration not stated) ?
FUS yeast rescue: inactive; TDP43 rescue: 5%; Abeta yeast res: inactive

What do the screens show for `CC(C)(C)c1cc(NS(=O)(=O)c2ccc(Br)s2)no1`?
FUS yeast rescue: inactive; TDP43 rescue: 22µM*; TSG101-PTAP inh: -1%; Abeta yeast res: inactive; aSyn rescue: -15%

Results for O=c1c2sccc2n(Cc2cc(=O)n3ccccc3n2)c(=O)n1-c1cccc(C(F)(F)F)c1 ?
FUS yeast rescue: inactive; TDP43 rescue: 22%; Abeta yeast res: inactive

Results for COc1cccc(C(=O)Nc2ccccc2N2CCOCC2)c1 ?
FUS yeast rescue: inactive; TDP43 rescue: 13µM*; TSG101-PTAP inh: -9%; Abeta yeast res: inactive; aSyn rescue: -1%

How did O=C(Nc1ccc(F)c(Cl)c1)N1CCC(CN2CCOCC2)CC1 do in these assays?
FUS yeast rescue: inactive; TDP43 rescue: -14%; Abeta yeast res: inactive

Results for O=C1CC(c2ccccc2)CC(=O)C1Sc1ccc(Cl)cc1 (configuration not stated) ?
TDP43 rescue: 10µM*; TSG101-PTAP inh: -9%; Abeta yeast res: inactive; aSyn rescue: 17%
